Results on 32 compounds are retold here after PubChem BioAssay (EPA / NIEHS).

Results filed as inconclusive are left out. Active and inactive are the calls of the source. How the source made its calls: active means hit-call score of the fitted dose curve at least 0.9, where 1 is the maximum; inconclusive means response in the unintended direction; inactive means score below 0.9.

Experiment [1] concerns the target zebrafish Estrogen Receptor (ESR1), esr1 (gene 259252) (UniProt P57717). Description: ATG_zfER1_XSP1: Attagene TRANS-FACTORIAL Multi-Species (XSP1) HepG2 Assay for zebrafish Estrogen Receptor (ESR1) (AID 2283772). In short, it runs like this:
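Exogenous chimeric receptor-GAL4 activity is measured in transiently transfected human HepG2 liver cells after 24 h compound exposure. Reporter transcripts are detected by RT-PCR and fluorescent capillary electrophoresis, analysed for signal gain relative to DMSO.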

Experiment [2] concerns zebrafish Estrogen Receptor (ESR2B), gene 317733. Briefly: ATG_zfER2b_XSP1: Attagene TRANS-FACTORIAL Multi-Species (XSP1) HepG2 Assay for zebrafish Estrogen Receptor (ESR2B) (AID 2283773). In short, it runs like this:
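Medium contained 3 nM 6-alpha-fluorotestosterone. Reporter mRNA induction by exogenous zebrafish ER2b-Gal4 chimera was read 24 h post-dose in transiently transfected HepG2 cells, using RT-PCR, fluorescent labelling, HpaI digestion and capillary electrophoresis.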

Experiment [3] deals with frog Estrogen Receptor (ESR2), gene 100174814. Description: ATG_frER2_XSP1: Attagene TRANS-FACTORIAL Multi-Species (XSP1) HepG2 Assay for frog Estrogen Receptor (ESR2) (AID 2283774). In short, it runs like this: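 Reporter mRNA from a multiplexed TRANS system, measured by RT-PCR with fluorescent labelling and capillary electrophoresis, 24 hours after chemical exposure. Human HepG2 liver cells carried exogenous frog ER-Gal4 chimera; medium included 3 nM 6-alpha-fluorotestosterone; increases versus DMSO analysed.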

The test system of experiment [4] is frog Estrogen Receptor (ESR1), gene 398734. Description: ATG_frER1_XSP1: Attagene TRANS-FACTORIAL Multi-Species (XSP1) HepG2 Assay for frog Estrogen Receptor (ESR1) (AID 2283777). In outline: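 HepG2 cells transiently transfected with GAL4-UAS reporter units and frog ER–Gal4 chimera were dosed for 24 h with 3 nM 6-alpha-fluorotestosterone present. Reporter mRNA was measured by RT-PCR and capillary electrophoresis; gain of signal fitted versus DMSO.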

The subject of experiment [5] is zebrafish Estrogen Receptor (ESR2A), gene 317734. Description: ATG_zfER2a_XSP1: Attagene TRANS-FACTORIAL Multi-Species (XSP1) HepG2 Assay for zebrafish Estrogen Receptor (ESR2A) (AID 2283778). The procedure:
ATG_XSP1_multi-species_TRANS is a cell-based, multiplexed assay created by modifying the existing Attagene TRANS-FACTORIAL system to include a panel of nuclear receptors from some or all the following species: human (Homo sapiens), mouse (Mus musculus), frog (Xenopus laevis), zebrafish (Danio rerio), chicken (Gallus gallus), and turtle (Chrysemys picta). The […] format uses HepG2, a human liver cell line, with measurements taken at 24 hours after chemical dosing in a 24-well plate. Xsp1 included 3 nM 6-alpha-fluorotestosterone to partially stimulate the androgen receptor.ATG_zfER2a_XSP1 is one of 29 assay components measured or calculated from the ATG_XSP1_multi-species_TRANS assay. It is designed to make measurements of mRNA induction, a form of inducible reporter, as detected with fluorescence intensity signals by Reverse transcription polymerase chain reaction (RT-PCR) and Capillary electrophoresis technology.The assay endpoint ATG_zfER2a_XSP1 was analyzed in the positive analysis fitting direction relative to DMSO as the negative control and baseline of activity. […] Furthermore, this assay endpoint can be referred to as a primary readout, because this assay has produced multiple assay endpoints where this one serves a reporter gene function. […]

Experiment [6] deals with chicken Estrogen Receptor (ESR1), ESR1 (gene 396099) (UniProt P06212). Description: ATG_chERa_XSP1: Attagene TRANS-FACTORIAL Multi-Species (XSP1) HepG2 Assay for chicken Estrogen Receptor (ESR1) (AID 2283779). In short, it runs like this:
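Trans-activation of an exogenous chicken ERα–Gal4 chimera read as reporter transcript (RT-PCR, fluorescent labeling, capillary electrophoresis) after 24 h compound exposure of transfected HepG2; medium held 3 nM 6-alpha-fluorotestosterone. Positive-direction fit against DMSO.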

Experiment [7] has as its target Estrogen receptor (Homo sapiens) (UniProt P03372). Description: ATG_hERa_XSP1: Attagene TRANS-FACTORIAL Multi-Species (XSP1) HepG2 Assay for human Estrogen Receptor (ESR1) (AID 2283780). In outline: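 Reporter transcripts from multiplexed GAL4-UAS units driven by NR-Gal4 chimeras in transiently transfected HepG2 were measured by RT-PCR with capillary electrophoresis 24 h post-dose, with 3 nM 6-alpha-fluorotestosterone present; gain-of-signal relative to DMSO.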

In experiment [8] the test system is turtle Estrogen Receptor (ESR1), gene 101933533. Briefly: ATG_trERa_XSP1: Attagene TRANS-FACTORIAL Multi-Species (XSP1) HepG2 Assay for turtle Estrogen Receptor (ESR1) (AID 2283781). In short, it runs like this:
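Transactivation measured 24 h post-dose as reporter mRNA (RT-PCR, fluorescent capillary electrophoresis) from an NR-Gal4 turtle ER construct in HepG2. Medium included 3 nM 6-alpha-fluorotestosterone; increase over DMSO fitted.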

Experiment [9] in a line: ACEA_AR_agonist_AUC_viability: ACEA Biosciences xCELLigence Real-Time Cell Analysis on Androgen Receptor Agonism for Viability (AID 2283775).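 On AC50: viability read 80 hours after compound addition.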 In short, it runs like this: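 22Rv1 cells; impedance growth kinetics; 8-pt 1:4 dilutions from 100 uM top final, ≤0.5% DMSO; n = 2; 80 h read; AUC viability, loss-of-signal vs DMSO.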
Experiment [10] in a line: ACEA_AR_antagonist_AUC_viability: ACEA Biosciences xCELLigence Real-Time Cell Analysis on Androgen Receptor Antagonism for Viability (AID 2283776).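 Further: 22Rv1 human prostate cancer cells growing on impedance electrode plates; area under impedance growth curve at 80 h after dosing as viability; hits lower the growth signal relative to DMSO meaning cytotoxicity.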 In short, it runs like this:
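Real-time electrical impedance tracks 22Rv1 proliferation after continuous compound exposure (top 100 uM final, 1:4 steps, 8 concentrations). The 80 h area-under-curve serves as the cytotoxicity readout relative to DMSO.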

Sequence of zebrafish Estrogen Receptor (ESR1), esr1 (gene 259252) (P57717 whole entry, looked up, the tested form may be a part): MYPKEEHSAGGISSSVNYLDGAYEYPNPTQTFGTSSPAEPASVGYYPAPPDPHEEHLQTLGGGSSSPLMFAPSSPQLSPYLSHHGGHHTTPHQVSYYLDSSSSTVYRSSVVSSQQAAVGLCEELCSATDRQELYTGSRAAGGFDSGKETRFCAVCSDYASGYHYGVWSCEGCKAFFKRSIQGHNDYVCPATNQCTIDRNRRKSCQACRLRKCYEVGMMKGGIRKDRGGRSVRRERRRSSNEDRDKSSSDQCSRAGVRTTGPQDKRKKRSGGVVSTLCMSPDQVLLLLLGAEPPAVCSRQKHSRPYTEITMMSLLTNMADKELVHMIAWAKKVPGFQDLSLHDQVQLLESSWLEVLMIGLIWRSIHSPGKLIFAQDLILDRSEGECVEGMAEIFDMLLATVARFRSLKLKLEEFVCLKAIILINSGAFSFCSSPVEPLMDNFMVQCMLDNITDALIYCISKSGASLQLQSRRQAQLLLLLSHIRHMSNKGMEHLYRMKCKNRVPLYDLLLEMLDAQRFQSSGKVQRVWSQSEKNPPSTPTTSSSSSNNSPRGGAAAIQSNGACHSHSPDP
Sequence of Estrogen receptor (Homo sapiens) (P03372 whole entry, looked up, the tested form may be a part): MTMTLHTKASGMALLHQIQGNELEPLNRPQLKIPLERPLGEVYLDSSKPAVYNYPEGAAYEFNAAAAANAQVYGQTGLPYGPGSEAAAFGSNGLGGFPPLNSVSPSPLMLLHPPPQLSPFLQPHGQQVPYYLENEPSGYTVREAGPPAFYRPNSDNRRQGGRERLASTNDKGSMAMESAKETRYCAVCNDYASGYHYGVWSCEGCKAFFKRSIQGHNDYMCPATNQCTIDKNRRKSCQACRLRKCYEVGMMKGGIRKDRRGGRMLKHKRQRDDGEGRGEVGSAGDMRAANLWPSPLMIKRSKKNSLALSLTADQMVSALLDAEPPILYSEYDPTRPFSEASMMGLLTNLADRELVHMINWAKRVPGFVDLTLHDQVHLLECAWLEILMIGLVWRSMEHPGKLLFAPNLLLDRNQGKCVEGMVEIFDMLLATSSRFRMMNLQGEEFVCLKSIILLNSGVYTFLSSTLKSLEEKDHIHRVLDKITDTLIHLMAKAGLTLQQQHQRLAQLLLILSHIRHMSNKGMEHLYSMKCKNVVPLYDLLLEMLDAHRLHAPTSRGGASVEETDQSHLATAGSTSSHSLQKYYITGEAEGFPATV
Sequence of chicken Estrogen Receptor (ESR1), ESR1 (gene 396099) (P06212 whole entry, looked up, the tested form may be a part): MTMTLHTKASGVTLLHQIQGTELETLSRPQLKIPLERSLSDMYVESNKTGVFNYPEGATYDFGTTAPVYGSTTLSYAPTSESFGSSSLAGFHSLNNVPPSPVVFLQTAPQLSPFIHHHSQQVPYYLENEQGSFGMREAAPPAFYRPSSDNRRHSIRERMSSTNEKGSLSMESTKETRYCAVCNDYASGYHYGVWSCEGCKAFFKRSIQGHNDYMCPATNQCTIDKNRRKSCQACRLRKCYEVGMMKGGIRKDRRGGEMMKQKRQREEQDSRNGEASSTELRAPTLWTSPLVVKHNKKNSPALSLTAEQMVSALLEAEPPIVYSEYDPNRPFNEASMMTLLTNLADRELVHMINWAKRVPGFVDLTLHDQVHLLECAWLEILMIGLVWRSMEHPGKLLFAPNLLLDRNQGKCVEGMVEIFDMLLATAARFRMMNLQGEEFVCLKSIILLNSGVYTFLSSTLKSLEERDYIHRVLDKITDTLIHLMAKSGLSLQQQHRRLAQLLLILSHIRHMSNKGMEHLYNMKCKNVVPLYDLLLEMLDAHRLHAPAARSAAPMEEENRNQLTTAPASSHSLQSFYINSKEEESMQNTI

By AC50 is commonly meant the concentration giving half of the maximal activity seen. For the compound `CN(C)C(=N)N=C(N)N`, in [1], the result was inactive. Also, in experiment [2], the AC50 is 100 µM (active). In the case of `CN(CCOc1ccc(CC2SC(=O)NC2=O)cc1)c1ccccn1` (centres undefined), the result in experiment [1], in experiment [3], in experiment [5] and in experiment [7] was inactive. Also, the AC50 in [2] was 0.0787 µM (active); in [4], 66.6 nM (active); in [6], 35.3 nM (active); in [8], 37.2 nM (active). With `CCCCCCCCCCCCCCCC(=O)OC[C@H](O)[C@H]1OC(=O)C(O)=C1O`, the outcome in experiment [9] and in [10] was inactive. For `CCCCCCCCCCC(CO)CCCCCCCC` (centres undefined), in experiment [9], the AC50 was 9.96 µM (active). As to `CC1COc2ccccc2N1C(=O)C(Cl)Cl` (centres undefined), the values for the AC50 in [9] and in experiment [10] were 2.33 µM (active) and 4.63 µM (active), respectively. In the case of `CCCCc1ccc(N)cc1`, the call in [9] was inactive. Same read-out and setting: under `NC(=O)NC1NC(=O)NC1=O` (centres undefined) stands “inactive”.

For `CCCC/C=C\CCCCCCCCCC=O`, the compound was classed as inactive in experiment [9]. In the case of `CCCCCCCCCC=O`, the outcome in experiment [9] was inactive.

As to `CC1CC(OC(=O)c2ccccc2O)CC(C)(C)C1` (centres undefined), the call in experiment [10] was inactive. On the same count and under the same terms, under `NCCCCCCN` stands “inactive”. On to `Cc1ccc(C(C)C)cc1O`, for which the outcome in experiment [9] was inactive. For `COc1cc(C(C)(C)C)c(O)c(C(C)(C)C)c1`, the call in [9] and in experiment [10] was inactive. On to `CCCCOCCOCCOCCOCCO`, for which the call in [10] was inactive. Take `CC(C)(C)C(=O)c1ccccc1`: in [9], the call was inactive. For `COc1ccc(O)cc1`, in experiment [9], the result was inactive.

For the compound `CCCCCCCCC=O`, the result in [9] and in experiment [10] was inactive. With `C=C(C)C(=O)O`, the outcome in [9] and in experiment [10] was inactive. Consider `O=Nc1ccc(Nc2ccccc2)cc1`, for which, in [9], the compound was classed as inactive. Turning to `Cc1ccc(O)c(C(C)(C)C)c1`, the call in experiment [9] and in experiment [10] was inactive. Take `c1ccc2[nH]ccc2c1`: the compound was classed as inactive in [9] and in experiment [10]. On to `CCCCCCCCCCN`, for which the outcome in [9] was inactive. The same measure, in the same setting: with `CC(=O)C=CC1=C(C)CCCC1(C)C` the entry was “inactive”. The same measure, in the same setting: with `CC1(C)C(=O)N(Br)C(=O)N1Cl` the entry was “inactive”. Still for that read-out and setting: under `CCCCCC(CO)CCC` (centres undefined) stands “inactive”. On to `CCN(CC)CCOC(=O)c1ccc(N)cc1`, for which the AC50 in experiment [9] is 20.5 µM (active). For the compound `OCCN1CCNCC1`, the compound was classed as inactive in experiment [9] and in experiment [10].

Regarding `CCCCC(CC)COC(=O)/C=C\C(=O)OCC(CC)CCCC` (centres undefined), in experiment [9], the compound was classed as inactive. The same measure, in the same setting: with `CCN(CC)c1ccc(C(=C2C=CC(=[N+](CC)CC)C=C2)c2ccc(S(=O)(=O)O)cc2S(=O)(=O)[O-])cc1` the entry was “inactive”; with `CC(=O)OCCC(C)CC(C)(C)C` (centres undefined), “inactive”. The same measure, in the same setting: under `CN(C)CCCN` stands “inactive”.

With `CCC/C=C/C=O`, the call in experiment [9] and in experiment [10] was inactive.
